Measurements reported in the supplement of paper PMC12282887.
± gives the standard deviation of the averaged measurements.

Columns and labels:
Experiment in all cases: promoter activity interaction Z-score (Lux/OD deviation from empty-vector control); higher = stronger promoter induction by the compound
[1] = test system: E. coli BW25113 acrABp lux reporter
Procedure, shortened: (§1)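 Four 1:2 dilutions of each compound were tested in biological duplicates on E. coli BW25113 carrying low-copy luxCDABE promoter reporters, either wild type or deleted for one of three genes. Cultures of 40 µl LB Lennox in 384-well plates were kept at 37°C and read for OD600 and luminescence every 30 min for 12 h. Integration windows were 0–8 h for wild type and 1–9 h for deletion strains, and wells under 10% of the median growth value were discarded. The score is a Z-transformed residual of growth-normalised luminescence relative to a control fit.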

[2] = test system: E. coli BW25113 marRABp lux reporter
Procedure, shortened: as §1

[3] = test system: E. coli BW25113 micFp lux reporter
Procedure, shortened: as §1

[4] = test system: E. coli BW25113 ompFp lux reporter
Procedure, shortened: as §1

[5] = test system: E. coli BW25113 robp lux reporter
Procedure, shortened: as §1

[6] = test system: E. coli BW25113 soxSp lux reporter
Procedure, shortened: as §1

[7] = test system: E. coli BW25113 tolCp lux reporter
Procedure, shortened: as §1

[8] = 11.4 µg/ml, genetic background: wild type
[9] = 11.4 µg/ml, genetic background: ΔmarA
[10] = 11.4 µg/ml, genetic background: Δrob
[11] = 11.4 µg/ml, genetic background: ΔsoxS
[12] = 22.8 µg/ml, genetic background: wild type
[13] = 22.8 µg/ml, genetic background: ΔmarA
[14] = 22.8 µg/ml, genetic background: Δrob
[15] = 22.8 µg/ml, genetic background: ΔsoxS
[16] = 45.5 µg/ml, genetic background: wild type
[17] = 45.5 µg/ml, genetic background: ΔmarA
[18] = 45.5 µg/ml, genetic background: Δrob
[19] = 45.5 µg/ml, genetic background: ΔsoxS
[20] = 91.1 µg/ml, genetic background: wild type
[21] = 91.1 µg/ml, genetic background: ΔmarA
[22] = 91.1 µg/ml, genetic background: Δrob
[23] = 91.1 µg/ml, genetic background: ΔsoxS

In the case of Cn1c(=O)[nH]c2[nH]c(=O)[nH]c2c1=O [1-Methyluric acid], the “promoter activity interaction Z-score” value [1, 8] is reported as -0.104 ± 0.078, the “promoter activity interaction Z-score” value [1, 9] is reported as 0.564 ± 0.66 and the “promoter activity interaction Z-score” value [1, 10] is reported as -0.212 ± 0.12. For the same molecule, the “promoter activity interaction Z-score” value [1, 11] was 0.297 ± 0.53, the “promoter activity interaction Z-score” value [1, 12] was 0.00584 ± 0.0026 and the “promoter activity interaction Z-score” value [1, 13] was 0.938 ± 0.94. The “promoter activity interaction Z-score” value [1, 14] was -0.286 ± 0.35, the “promoter activity interaction Z-score” value [1, 15] was 0.0572 ± 0.41 and the “promoter activity interaction Z-score” value [1, 16] was -0.247 ± 0.3. The “promoter activity interaction Z-score” value [1, 17] was -0.354 ± 0.38, the “promoter activity interaction Z-score” value [1, 18] was -0.533 ± 0.26 and the “promoter activity interaction Z-score” value [1, 19] was 0.207 ± 0.88. For the same molecule, the “promoter activity interaction Z-score” value [1, 20] was -0.104 ± 0.14, the “promoter activity interaction Z-score” value [1, 21] was 0.464 ± 0.1 and the “promoter activity interaction Z-score” value [1, 22] was -0.246 ± 0.046. For the same molecule, the “promoter activity interaction Z-score” value [1, 23] was 0.186 ± 0.74, the “promoter activity interaction Z-score” value [2, 8] was 0.0849 ± 0.054 and the “promoter activity interaction Z-score” value [2, 9] was -0.0996 ± 0.1. For the same molecule, the “promoter activity interaction Z-score” value [2, 10] was -0.0237 ± 0.035, the “promoter activity interaction Z-score” value [2, 11] was -0.145 ± 0.068 and the “promoter activity interaction Z-score” value [2, 12] was -0.0689 ± 0.41. For the same molecule, the “promoter activity interaction Z-score” value [2, 13] was -0.0515 ± 0.28, the “promoter activity interaction Z-score” value [2, 14] was -0.217 ± 0.19 and the “promoter activity interaction Z-score” value [2, 15] was -0.242 ± 0.1. The “promoter activity interaction Z-score” value [2, 16] was -0.206 ± 0.59, the “promoter activity interaction Z-score” value [2, 17] was -0.417 ± 0.023 and the “promoter activity interaction Z-score” value [2, 18] was -0.419 ± 0.29. The “promoter activity interaction Z-score” value [2, 19] was -0.415 ± 0.043, the “promoter activity interaction Z-score” value [2, 20] was -0.367 ± 0.052 and the “promoter activity interaction Z-score” value [2, 21] was 0.16 ± 0.19. The “promoter activity interaction Z-score” value [2, 22] was -0.423 ± 0.058, the “promoter activity interaction Z-score” value [2, 23] was -0.211 ± 0.17 and the “promoter activity interaction Z-score” value [3, 8] was -0.0236 ± 0.39. For the same molecule, the “promoter activity interaction Z-score” value [3, 9] was 0.118 ± 0.021, the “promoter activity interaction Z-score” value [3, 10] was 0.0501 ± 0.18 and the “promoter activity interaction Z-score” value [3, 11] was 0.153 ± 0.11. The “promoter activity interaction Z-score” value [3, 12] was 0.0921 ± 0.34, the “promoter activity interaction Z-score” value [3, 13] was 0.0777 ± 0.13 and the “promoter activity interaction Z-score” value [3, 14] was 0.162 ± 0.1. For the same molecule, the “promoter activity interaction Z-score” value [3, 15] was -0.0599 ± 0.019, the “promoter activity interaction Z-score” value [3, 16] was -0.0797 ± 0.0059 and the “promoter activity interaction Z-score” value [3, 17] was 0.0715 ± 0.14. For the same molecule, the “promoter activity interaction Z-score” value [3, 18] was -0.119 ± 0.051, the “promoter activity interaction Z-score” value [3, 19] was 0.323 ± 0.18 and the “promoter activity interaction Z-score” value [3, 20] was -0.191 ± 0.057. For the same molecule, the “promoter activity interaction Z-score” value [3, 21] was 0.0296 ± 0.15, the “promoter activity interaction Z-score” value [3, 22] was -0.0667 ± 0.089 and the “promoter activity interaction Z-score” value [3, 23] was 0.409 ± 0.52. The “promoter activity interaction Z-score” value [4, 8] was 0.326 ± 0.31, the “promoter activity interaction Z-score” value [4, 9] was 0.693 ± 0.12 and the “promoter activity interaction Z-score” value [4, 10] was 0.46 ± 0.48. For the same molecule, the “promoter activity interaction Z-score” value [4, 11] was 0.431 ± 0.45, the “promoter activity interaction Z-score” value [4, 12] was 0.321 ± 0.41 and the “promoter activity interaction Z-score” value [4, 13] was 0.558 ± 0.49. The “promoter activity interaction Z-score” value [4, 14] was 0.739 ± 0.54, the “promoter activity interaction Z-score” value [4, 15] was 0.326 ± 0.25 and the “promoter activity interaction Z-score” value [4, 16] was -0.32 ± 0.069. For the same molecule, the “promoter activity interaction Z-score” value [4, 17] was 0.0147 ± 0.41, the “promoter activity interaction Z-score” value [4, 18] was -1.23 ± 0.62 and the “promoter activity interaction Z-score” value [4, 19] was -0.438 ± 0.48. The “promoter activity interaction Z-score” value [4, 20] was 0.135 ± 0.01, the “promoter activity interaction Z-score” value [4, 21] was 0.619 ± 0.048 and the “promoter activity interaction Z-score” value [4, 22] was -0.101 ± 0.29. The “promoter activity interaction Z-score” value [4, 23] was 0.374 ± 1.1, the “promoter activity interaction Z-score” value [5, 8] was -0.269 ± 0.61 and the “promoter activity interaction Z-score” value [5, 9] was 0.351 ± 0.24. For the same molecule, the “promoter activity interaction Z-score” value [5, 10] was 0.112 ± 0.039, the “promoter activity interaction Z-score” value [5, 11] was 0.0211 ± 0.46 and the “promoter activity interaction Z-score” value [5, 12] was 0.161 ± 0.081. The “promoter activity interaction Z-score” value [5, 13] was 0.493 ± 0.4, the “promoter activity interaction Z-score” value [5, 14] was 0.0711 ± 0.33 and the “promoter activity interaction Z-score” value [5, 15] was -0.912 ± 0.1. For the same molecule, the “promoter activity interaction Z-score” value [5, 16] was -0.286 ± 0.13, the “promoter activity interaction Z-score” value [5, 17] was -0.426 ± 0.29 and the “promoter activity interaction Z-score” value [5, 18] was -1.18 ± 0.44. The “promoter activity interaction Z-score” value [5, 19] was -0.966 ± 0.2, the “promoter activity interaction Z-score” value [5, 20] was 0.057 ± 0.46 and the “promoter activity interaction Z-score” value [5, 21] was 0.0892 ± 0.25. The “promoter activity interaction Z-score” value [5, 22] was -0.403 ± 0.09, the “promoter activity interaction Z-score” value [5, 23] was -0.691 ± 0.56 and the “promoter activity interaction Z-score” value [6, 8] was 0.261 ± 0.1. For the same molecule, the “promoter activity interaction Z-score” value [6, 9] was 0.522 ± 0.037, the “promoter activity interaction Z-score” value [6, 10] was 0.347 ± 0.19 and the “promoter activity interaction Z-score” value [6, 11] was 0.264 ± 0.44. For the same molecule, the “promoter activity interaction Z-score” value [6, 12] was 0.256 ± 0.0038, the “promoter activity interaction Z-score” value [6, 13] was 0.598 ± 0.099 and the “promoter activity interaction Z-score” value [6, 14] was 0.475 ± 0.19. For the same molecule, the “promoter activity interaction Z-score” value [6, 15] was 0.221 ± 0.36, the “promoter activity interaction Z-score” value [6, 16] was 0.22 ± 0.037 and the “promoter activity interaction Z-score” value [6, 17] was 0.334 ± 0.14. The “promoter activity interaction Z-score” value [6, 18] was 0.132 ± 0.069, the “promoter activity interaction Z-score” value [6, 19] was -0.0814 ± 0.51 and the “promoter activity interaction Z-score” value [6, 20] was 0.104 ± 0.3. For the same molecule, the “promoter activity interaction Z-score” value [6, 21] was 0.366 ± 0.082, the “promoter activity interaction Z-score” value [6, 22] was 0.122 ± 0.097 and the “promoter activity interaction Z-score” value [6, 23] was 0.0852 ± 0.84. The “promoter activity interaction Z-score” value [7, 8] was -0.101 ± 0.82, the “promoter activity interaction Z-score” value [7, 9] was 0.236 ± 0.64 and the “promoter activity interaction Z-score” value [7, 10] was 0.123 ± 0.14. For the same molecule, the “promoter activity interaction Z-score” value [7, 11] was 0.273 ± 0.67, the “promoter activity interaction Z-score” value [7, 12] was 0.46 ± 0.55 and the “promoter activity interaction Z-score” value [7, 13] was 0.0925 ± 0.54. For the same molecule, the “promoter activity interaction Z-score” value [7, 14] was 1.34 ± 1.4, the “promoter activity interaction Z-score” value [7, 15] was -0.689 ± 1 and the “promoter activity interaction Z-score” value [7, 16] was 0.324 ± 0.25. For the same molecule, the “promoter activity interaction Z-score” value [7, 17] was 0.169 ± 0.61, the “promoter activity interaction Z-score” value [7, 18] was -0.992 ± 0.65 and the “promoter activity interaction Z-score” value [7, 19] was 0.413 ± 0.89. The “promoter activity interaction Z-score” value [7, 20] was 0.769 ± 0.93, the “promoter activity interaction Z-score” value [7, 21] was 0.232 ± 0.41 and the “promoter activity interaction Z-score” value [7, 22] was 0.664 ± 0.066. The “promoter activity interaction Z-score” value [7, 23] was 0.553 ± 0.38.
